# Not all results are given here.
# aSyn UTR act = Activators via SNCA 5'UTR binding, MLPCN; activity score, % (tested at 7.5 µM), hits read low; alpha-synuclein 5'UTR reporter, activators screen; AID 1814, 2009; 7.1% of 300,000 active; in the data active means activity score below about -60%
# Starred values were filed as active, the others as inactive.
SMILES,aSyn UTR act
C/C(=N/Nc1nc(C)cc(-c2ccccc2)n1)c1ccco1,-75.8*
O=C(Nc1nnc(C2CC2)s1)C1Cc2ccccc2CN1S(=O)(=O)c1cccs1 (stereo unspecified),-66.4*
N/C(=N\OC(=O)c1ccco1)c1ccc(Br)cc1,-199.7*
CCN(CC)CCNc1cc(C)nc2c1C(=O)C(=O)C=C2N1CCCCC1,81.4
COCCCNC(=O)C1CCN(C(=O)c2oc3cc4sc(N(C)C)nc4cc3c2C)CC1,-93.0*
CO/C([O-])=N/c1c[n+](-c2ccc(C)cc2)no1,-61.5*
CCCCN(CC)C(=O)c1cc2cc3ccc(OC)cc3nc2o1,-110.9*
CCS(=O)(=O)c1ccc2oc(Nc3ccccc3Cl)nc2c1,-153.6*
Cc1c(CCOC(=O)CC23CC4CC(CC(C)(C4)C2)C3)sc[n+]1CC(=O)c1ccccc1,-65.4*
Cc1cc(NC(=O)OC2CCCCC2)ccc1[N+](=O)[O-],-189.6*
Cc1nc(C(=O)Nc2ccccc2)sc1C1(C)CC(c2cccnc2)=NO1 (stereo unspecified),-111.1*
Cc1ccc(C)c(NS(=O)(=O)c2ccc(-c3cnc(C4CC4)o3)cc2)c1,93.2
CC(C)c1ccc(NC(=O)[C@H](Cc2c[nH]c3ccccc23)NC(=O)[C@@H]2Cc3ccccc3CN2)cc1,61.4
C/C(=N\N=C(N)N)c1cc(Cl)ccc1Cl,64.7
CN(C)c1ccc(NC(=O)Nc2cccc3ccccc23)cc1,-76.7*
Cc1cccc(CSc2nnc(-c3ccco3)o2)c1,-64.2*
CCOc1ccc(C2Sc3ccccc3NC3=C2C(=O)OC3)cc1 (stereo unspecified),-78.1*
Nc1c(C(=O)N/N=C/c2ccccc2)cnn1-c1ccccc1,-107.7*
C/C(=N\Nc1nncc2ccccc12)c1cccc(OC(F)F)c1,-97.4*
Nc1ccccc1C(=O)Nc1cccc2ccccc12,-204.4*
Cc1ccc(C(=O)N2CCN(c3ccc(NC(=S)NC(=O)c4cccs4)cc3)CC2)cc1,52.0
Nc1nc(-c2ccccc2)cs1,-97.5*
O=C(Nc1ccc(-c2noc(CCc3ccccc3)n2)cc1)c1ccco1,-115.1*
CC(C)(C)c1csc(NC(=O)c2ccc3nccnc3c2)n1,-178.2*
O=C(Cc1nc2ccccc2[nH]1)c1ccc(Cl)cc1,-79.6*
SMILES,aSyn UTR act
COc1nc(-c2ccccc2)ccc1-c1noc(-c2cccs2)n1,-198.0*
CN(c1cccc(NC(=O)c2ccc(C(C)(C)C)cc2)c1)S(C)(=O)=O,-174.3*
Cc1ccc2nc(C3CCCCC3)[nH]c2c1,-93.5*
CC(=O)N1CCN(c2ccc(NC(=O)c3ccc(Cl)c([N+](=O)[O-])c3)cc2)CC1,-70.4*
Cc1ccc2nc(-c3cccnc3)oc2c1,-80.2*
CC(C)c1ccc(NC(=O)C2=NNC(=O)CC2)cc1,-143.2*
Cc1cccc(CSC2=NN3CCCC(=O)N=C3S2)c1,-69.2*
c1ccc(-c2csc(N3CCN(c4ccccn4)CC3)n2)cc1,-77.5*
Cc1ccc(/C=C/C(=O)c2cc(Br)ccc2OC(=O)c2ccco2)cc1,-94.2*
Cc1ccsc1C(=O)NCCc1c[nH]c2ccccc12,-123.1*
O=C(Nc1nc2ccccc2s1)c1cc2c(s1)-c1ccccc1OC2,-176.9*
Nc1ccc2nc(SCc3ccccc3F)sc2c1,-203.0*
[O-][n+]1onc2c1CCc1nnccc1-2,-85.5*
CCc1ccc2nc3nc(C)cc(C)c3c(N)c2c1,-391.4*
CCN(CC)C(=O)c1cc2c(=O)n3ccccc3nc2s1,-125.3*
O=C1N/C(=C/c2ccc(Br)s2)C(=O)N1c1ccccc1,-81.0*
CC(=O)c1cccc(NC(=S)NC(=O)c2ccc(Cl)cc2)c1,-130.8*
Cc1nonc1NC(=O)CSc1nc2c(C)cccc2cc1C#N,-98.5*
Cn1cnnc1SCC(=O)Nc1ccc2nc(SCc3ccccc3F)sc2c1,-163.2*
CCC(=O)Nc1ccc2nc(C3CC3)n(Cc3ccccc3)c(=O)c2c1,-200.7*
CC(C)C(NC(=O)OCc1ccccc1)C(=O)OCC(=O)N1CCCCC1 (stereo unspecified),-132.0*
CCOC(=O)c1cnc(Nc2nc3ccccc3o2)nc1CSc1nnc(C)s1,-86.1*
COc1ccc(-c2ccc(-c3noc(C(C)C)n3)c(OC)n2)cc1,-96.3*
CCCC(O)(CCC)C(=O)NN(C(=O)CCl)c1ccccc1,-68.8*
COc1ccc(-n2ncc3c(SCC(=O)N4CCN(c5ccccc5OC)CC4)ncnc32)cc1,-74.0*
SMILES,aSyn UTR act
COc1cc(/C=C/C(=O)NC(=O)c2ccccc2O)ccc1O,-160.5*
NC(=O)COc1ccc(-c2noc(COc3ccccc3[N+](=O)[O-])n2)cc1,-83.8*
Cc1cccc(N2CCN(C(=O)CNC(=O)c3ccccc3)CC2)c1C,-81.3*
CN(CCc1ccccn1)C(=O)CCc1nnc(CCCc2ccccc2)o1,-91.3*
COCCCNc1oc(-c2ccccc2F)nc1C#N,-84.3*
O=c1c2ccccc2nnn1COc1ccc(F)cc1Cl,-117.7*
c1ccc(-c2csc(N3CCCCCC3)n2)cc1,-139.0*
CCCN1CCC(=O)N([C@H](CSc2ccc(OC)cc2)CC(C)C)CC1,-113.5*
Cc1ccc(S(=O)(=O)n2nc(-c3ccc(Cl)cc3)nc2NCc2ccco2)cc1,-95.9*
CCc1ccc(C(=O)Nc2nc3ccccc3[nH]2)cc1,87.9
O=c1[nH]cnc(O)c1N=Nc1ccccc1,-70.5*
COc1ccccc1NC(=S)N/N=C/c1ccc(O)cc1,-156.8*
C/C(=N\Nc1cccc(C(F)(F)F)c1)c1ccc(O)cc1,-76.1*
Clc1cccc(N/N=C/c2ccc(N3CCOCC3)cc2)c1,-183.1*
COc1ccc2c(c1)Cc1sc(NC(=O)c3ccccc3)nc1-2,-223.4*
COc1ccc2nc(NC(=O)Cc3cccs3)sc2c1,-131.8*
COC(=O)C(Cc1ccc(O)cc1)N1Cc2ccccc2C1=O (stereo unspecified),-144.4*
Cc1ccc(C(=O)/C=C\C(=O)c2ccc(C)cc2)cc1,-63.3*

# High-throughput results: PubChem, Broad Institute
